In PubChem BioAssay AID588726 (The Scripps Research Institute Molecular Screening Center, 2011):
The whole screen tested about 360,000 compounds, of which about 8,200 (2.3%) were called active. Many of the other results were omitted from the sample, so actives are more common in it than they were. Values without a mark were called inactive. Rule as the data show it: active = inhibition above about 27%; inactive = the rest.

What follows are compounds tested against Fructose-bisphosphate aldolase (Mycobacterium tuberculosis (strain ATCC 25618 / H37Rv)) (UniProt P9WQA3) (assay: M. tuberculosis aldolase activity blockers – biochemical, fluorescence, strain H37Rv, primary screen (AID 588726;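 also: 0% = vehicle and 100% = reference inhibitor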)). Details: purified M. tuberculosis FBA, fluorescence read-out, at 1 µM, active compounds read high.
Chain of Fructose-bisphosphate aldolase (Mycobacterium tuberculosis (strain ATCC 25618 / H37Rv)) (P9WQA3 whole entry, looked up): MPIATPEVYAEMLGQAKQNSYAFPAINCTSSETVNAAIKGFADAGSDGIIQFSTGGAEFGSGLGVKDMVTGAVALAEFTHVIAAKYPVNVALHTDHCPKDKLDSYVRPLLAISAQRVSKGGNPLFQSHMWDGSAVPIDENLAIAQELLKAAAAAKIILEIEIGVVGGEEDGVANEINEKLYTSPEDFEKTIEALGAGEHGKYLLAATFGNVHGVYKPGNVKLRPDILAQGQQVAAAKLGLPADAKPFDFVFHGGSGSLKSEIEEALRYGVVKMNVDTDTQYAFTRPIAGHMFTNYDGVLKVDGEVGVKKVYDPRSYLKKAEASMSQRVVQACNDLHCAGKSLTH
Compound `O=C(N=C1SC2CS(=O)(=O)CC2N1c1cc(Cl)ccc1Cl)C1CC1` (stereo unspecified) has an inhibition of 0.93%.
In the case of `CC(Nc1nc(N2CCOCC2)nc2ccccc12)c1ccccc1` (stereo unspecified), the inhibition is reported as 50.4% (active).
Compound `N#Cc1ccc(C(c2ccc(C#N)cc2)n2cncn2)cc1` has an inhibition of 2.3%.
`CCOc1ccc(C(=O)CCC(=O)NC2=NCCS2)cc1` showed an inhibition of -2.69%.
Work on `Cc1cccn2c(=O)c3cc(C(=O)NC4CCCCC4)sc3nc12` yielded an inhibition of 9.42%.
For `c1ccc(Cc2c(-c3ccco3)nc3c4ccccc4ccn23)cc1`, the inhibition was 33.2% (active).
With `FC(F)Oc1ccccc1NC(=S)Nc1cccc(Cl)c1Cl` the inhibition was -0.26%.
Work on `COc1ccc(C(=O)N2CCCN(C)CC2)c(OC)c1` yielded an inhibition of 1.38%.
`Cc1cc(C)cc(NC(=O)Cn2cnc3c(nnn3Cc3ccc(F)cc3)c2=O)c1` was tested, and the inhibition was 1.33%.
For `CCOCCCN(C)C1CCN(C(=O)c2oc3ccccc3c2NC(=O)Cc2cccc([N+](=O)[O-])c2)CC1`, the inhibition was -1.05%.
For `O=C(CNS(=O)(=O)c1ccc2ccccc2c1)Nc1ccc(F)c(F)c1F`, the inhibition was 1.83%.
Work on `COC(=O)C1=NNC2(c3ccc(C)cc3)C(=O)N(c3cccc(C)c3C)C(=O)C12` (stereo unspecified) yielded an inhibition of -2.73%.
Compound `O=C(CCS(=O)(=O)Cc1ccccc1F)NCCCN1CCCCC1` has an inhibition of -1.06%.
For `Cn1cncc1COC(=O)c1ccc(Cl)cc1`, the inhibition was 3.05%.
For `COc1ccc(NC(=O)N2CCC(Cc3ccccc3)CC2)cc1`, the inhibition was 53.4% (active).
`Fc1cnc(N2CCOCC2)nc1NCc1ccccc1` gave an inhibition of 15.4%.
With `O=C(COC(=O)CCCN1C(=O)c2cccc3cccc(c23)C1=O)NC1CCS(=O)(=O)C1` (stereo unspecified) the inhibition was 45.1% (active).
Compound `CC(=O)c1cccc(NC(=O)COc2ccc(S(=O)(=O)N3CCOCC3)cc2)c1` has an inhibition of -1.21%.
In the case of `Cc1cc(Br)ccc1SCC(=O)OCC(=O)NCc1ccc2c(c1)OCO2`, the inhibition is reported as -1.37%.
With `Cc1nc2ccc(S(=O)(=O)NCC(=O)O)cc2s1` the inhibition was 0.49%.
`Cc1nonc1C1CCCN1C(=O)c1cc(COc2cccc(C(F)(F)F)c2)on1` (stereo unspecified) gave an inhibition of -1.66%.
`Cc1ccc(C=O)c([B-](F)(F)F)c1` was tested, and the inhibition was 2.07%.
Work on `CCCc1nc2sc3c(c2c(=O)n1NC(=O)CCCl)CCCC3` yielded an inhibition of -0.17%.
Compound `CCCc1cc(=O)n2[nH]c(SCc3ccccc3)nc2n1` has an inhibition of -0.14%.
In the case of `CCC1CCCCN1C(=O)CSc1nc2c(c(=O)n(C)c(=O)n2C)n1C` (stereo unspecified), the inhibition is reported as 0.65%.
With `Cc1nc(N=C(N)N)nc2c(C)cccc12` the inhibition was 8%.
`Cc1cc(C(C)(C)C)oc1C(=O)N(CC(=O)NC1CCCC1)Cc1ccc(Cl)cc1` gave an inhibition of 3.61%.
Work on `Cc1noc(C)c1COC(=O)COc1ccc(-c2ccccc2)cc1` yielded an inhibition of -1.21%.
Work on `O=C(N/C(=C\c1ccc([N+](=O)[O-])cc1)C(=O)N1CCOCC1)c1cccc(Br)c1` yielded an inhibition of -1.01%.
`Cc1ccc(C(=O)OCC(=O)NC(=O)Cc2ccccc2)c(O)c1` showed an inhibition of -0.03%.
In the case of `CC1CCCN(C(=O)c2cc(-c3ccco3)nc3ccccc23)C1` (stereo unspecified), the inhibition is reported as 114% (active).
`COc1ccc2nc(N3CCN(C(=O)c4ccc([N+](=O)[O-])o4)CC3)sc2c1` gave an inhibition of -2.42%.
`CCc1nc2c(OCC(=O)C(C)(C)C)cccn2c1N(C)C(=O)c1ccccc1F` was tested, and the inhibition was -0.18%.
In the case of `COc1cc(CCN=Cc2ccccc2O)c([N+](=O)[O-])cc1OC`, the inhibition is reported as 1.91%.
`CCOC(=O)CNc1nc2ccccc2n2c(C)nnc12` was tested, and the inhibition was -1.1%.
`CCN(C(=O)COC(=O)c1c(C)nn(-c2ccccc2)c1Cl)c1c(N)n(Cc2ccccc2)c(=O)[nH]c1=O` showed an inhibition of -2.12%.
`Cc1cc(C(=O)N2CCN(c3ccccn3)CC2)c(C)o1` showed an inhibition of 9.35%.
With `COc1ccc(-c2cc(C)nc3nc(N)nn23)cc1` the inhibition was 124% (active).
With `CC1CC(C)(C)CC2(C1)NC(=O)N(CC(=O)Nc1nccs1)C2=O` (stereo unspecified) the inhibition was 1.81%.
For `COc1cc(C(F)(F)F)nc2c(Br)c(C(C)(C)C)nn12`, the inhibition was 36.7% (active).
In the case of `Cc1ccc(S(=O)Cc2ccc(C(=O)N3CCN(C4CCCCC4)CC3)o2)cc1` (stereo unspecified), the inhibition is reported as 1.16%.
Compound `COC(=O)[C@@H]1C[C@@]2(O)[C@@H](O)[C@@H](O)[C@@H](O)C[C@H]2N1Cc1ccc(C)s1` has an inhibition of -1.21%.
In the case of `CC(=O)NN1C(=O)c2ccccc2NC1c1ccccc1` (stereo unspecified), the inhibition is reported as 37.3% (active).
For `Cc1cc(=O)n2nc(N3CCCC3C(=O)NCCCN3CC(C)CC(C)C3)sc2n1` (stereo unspecified), the inhibition was 3.34%.
With `Cc1cc(C(=O)OCC(=O)Nc2ccc(F)c(F)c2)c(C)o1` the inhibition was 0.1%.
With `COc1cccc(C2CC(c3cccs3)=NN2C(=O)CSC2=NCCS2)c1OC` (stereo unspecified) the inhibition was 6.98%.
In the case of `COc1ccc(C(=O)N(CCN2CCOCC2)CC(=O)NC2CCCC2)cc1OC`, the inhibition is reported as -0.65%.
For `O=C1OCCN1C(=O)[C@H]1[C@H](c2ccccc2)C(c2ccc(F)cc2)=NN1c1ccccc1`, the inhibition was 11%.
Compound `O=C(O)C1CCCCC1C(=O)N1CCN(S(=O)(=O)c2ccc(F)cc2)CC1` (stereo unspecified) has an inhibition of -1.39%.
Work on `CCOC(=O)c1cnn(Cc2ccccc2Cl)c1N` yielded an inhibition of -1.37%.
`C=CCc1cccc2cc(C(=O)N3CCN(C(=O)OCC)CC3)c(=O)oc12` gave an inhibition of 1.44%.
For `COc1ccc(NC(=O)C2C3C=CC(C3)C2C(=O)NCc2ccccn2)c(OC)c1` (stereo unspecified), the inhibition was 3.99%.
For `CC1=NN(C(=O)c2ccc(Br)cc2)C(O)(c2ccccc2)C1` (stereo unspecified), the inhibition was -1.19%.
`COC(=O)c1ccccc1NC(=O)C1CC(=O)N(c2ccc(OC)cc2)C1` (stereo unspecified) gave an inhibition of 2.12%.
For `CN(C(=O)c1cc2c(=O)n3ccccc3nc2s1)C1CCCCC1`, the inhibition was 94.8% (active).
`CCCN(CCc1ccccc1)C1CCc2c(O)cccc2C1` (stereo unspecified) gave an inhibition of 3.16%.
Compound `Cc1ccc(C2=NN(C)c3nc4ccccc4n3C2)cc1` has an inhibition of 13.4%.
For `CN(C)c1ccc(-c2nnc(-c3cccnc3)o2)cc1`, the inhibition was 14.1%.
For `Cc1cc(NC(=O)/C=C/C(=O)N(CC(=O)NC2CCCC2)c2ccc(F)cc2)no1`, the inhibition was -1.71%.
In the case of `Cc1cc(NC(=O)CN2C(=O)NC(CCc3ccccc3)C2=O)no1` (stereo unspecified), the inhibition is reported as 0.86%.
For `CC(=O)c1nn(-c2ccccc2)c(=Nc2ccccc2)cc1C`, the inhibition was 2.4%.
With `CNC(=O)C[C@H]1C(=O)N(Cc2ccccc2)C[C@@H]1CSC` the inhibition was 3.42%.
`COc1ccc(-c2[nH]ncc2CN(C)Cc2cc(C)[nH]n2)c(F)c1` showed an inhibition of -3.53%.
Compound `CCc1ccc(C(=O)NN=C2CCCCCC2)s1` has an inhibition of 2.93%.
With `O=C1c2ccccc2C(c2nc3ccccc3[nH]2)N1c1ccccc1` (stereo unspecified) the inhibition was 0.93%.
For `CN(C)c1nc(-c2cccnc2)nc(-c2ccc(Cl)cc2)c1C#N`, the inhibition was -3.84%.
Compound `COc1ccc(C(C)=O)cc1CSc1nc2nc(C)cc(C)n2n1` has an inhibition of -0.02%.
Work on `COC(=O)C1=CN(C)C=C(C(=O)OC)C1c1ccc(Cl)cc1Cl` yielded an inhibition of 12.4%.
With `CNC(=O)c1ccc(CN(C)C(=O)c2cc(C3CC3)nc3c2cnn3C(C)C)cc1` the inhibition was -0.03%.
In the case of `Cc1ccc(C)c(-n2cc(CN3CCN(C(=O)c4ncn[nH]4)CC3)c(-c3ccccc3)n2)c1`, the inhibition is reported as -1.74%.
For `COc1ccc(C2CC(c3cccs3)=NN2c2nc(C)c(C(C)=O)s2)cc1OC` (stereo unspecified), the inhibition was 16.3%.
`O=C(NCC(c1cccs1)N1CCOCC1)c1cc(-c2ccccn2)nc2ccccc12` (stereo unspecified) was tested, and the inhibition was 5.77%.
With `CCOc1ccc(S(=O)(=O)NCCC(=O)NCC2CCCO2)cc1` (stereo unspecified) the inhibition was -1.07%.
`Cc1cccc(C(=O)NC(=S)N2CCN(c3ccc([N+](=O)[O-])cc3)CC2)c1` gave an inhibition of -0.47%.
`O=C(NCCc1ccccc1)c1ccc2c(c1)N(Cc1ccccc1)CCS2` was tested, and the inhibition was 43.6% (active).
In the case of `O=C(c1c(F)cccc1Cl)N1CCN(c2ccccn2)CC1`, the inhibition is reported as 116% (active).
`COc1ccc2sc(-c3ccc(N(C)C)cc3)c(-c3ccc4cc[nH]c4c3)c2c1` was tested, and the inhibition was 41% (active).
Work on `Cc1ccccc1CN1CCNC(=O)C1CC(=O)NCCC1=CCCCC1` (stereo unspecified) yielded an inhibition of 2.98%.
`O=C1C(=O)N(c2ccccc2)C(c2ccccc2)C1c1ccccc1` (stereo unspecified) was tested, and the inhibition was 53% (active).
Work on `CC12CCC(C(=O)N(CCC#N)CCC#N)(CC1=O)C2(C)C` (stereo unspecified) yielded an inhibition of 1.36%.
Compound `CCCN(CCC)CC(O)COc1ccccc1C(=O)Nc1ccccc1` (stereo unspecified) has an inhibition of 0.32%.
With `CCCc1cc(=O)n2[nH]c(C)c(-c3ccc(Cl)cc3)c2n1` the inhibition was 27.5% (active).
With `Cc1nc(NCc2ccccc2)c(C(N)=O)c2c1COC(C)(C)C2` the inhibition was 22.3%.
`Cc1nn(-c2ncccn2)c2c1C(=O)CC(C)(C)C2Br` (stereo unspecified) showed an inhibition of 4.4%.
With `C=CCn1cc(-c2cccc(C(F)(F)F)c2)cc(C#N)c1=O` the inhibition was 47.4% (active).
In the case of `Cc1nn2c(c1-c1ccccc1)N=C(c1ccco1)CC2c1ccccc1` (stereo unspecified), the inhibition is reported as -3.5%.
`CCN(c1ccccc1)S(=O)(=O)c1ccc(NC(=O)C(C)(C)C)cc1` was tested, and the inhibition was 0.11%.
In the case of `CC(=O)Nc1cccc(-c2ccnc3c2CC(C)(C(=O)NCc2ccccc2)O3)c1` (stereo unspecified), the inhibition is reported as 1.41%.
`O=c1cc(CN2CCN(S(=O)(=O)/C=C/c3ccccc3)CC2)c2ccc(O)cc2o1` was tested, and the inhibition was 137% (active).
With `CCc1c(C)nc2cc(-c3cccs3)[nH]n2c1=O` the inhibition was 27.4% (active).
In the case of `CCc1ccc(C(=O)NC(=S)Nc2ccccc2N2CCOCC2)cc1`, the inhibition is reported as 0.12%.
